What all share (experiment): DAPPL (digital affinity profiling via proximity ligation, sequencing); 10 mM Tris-HCl pH 7.5, 50 mM NaCl, 1 mM DTT, 4% glycerol, room temperature, 30 min; GST-TFs on glutathione beads, 16-mer random dsDNA library, 0.1% formaldehyde crosslink after washing; high values mean tight binding
Settings in all cases: protein: recombinant; tags: N-terminal GST; dsDNA, one strand shown

In one assay the target is T1, FLI1 (Homo sapiens, UniProt Q01543 1-452).
T1 sequence: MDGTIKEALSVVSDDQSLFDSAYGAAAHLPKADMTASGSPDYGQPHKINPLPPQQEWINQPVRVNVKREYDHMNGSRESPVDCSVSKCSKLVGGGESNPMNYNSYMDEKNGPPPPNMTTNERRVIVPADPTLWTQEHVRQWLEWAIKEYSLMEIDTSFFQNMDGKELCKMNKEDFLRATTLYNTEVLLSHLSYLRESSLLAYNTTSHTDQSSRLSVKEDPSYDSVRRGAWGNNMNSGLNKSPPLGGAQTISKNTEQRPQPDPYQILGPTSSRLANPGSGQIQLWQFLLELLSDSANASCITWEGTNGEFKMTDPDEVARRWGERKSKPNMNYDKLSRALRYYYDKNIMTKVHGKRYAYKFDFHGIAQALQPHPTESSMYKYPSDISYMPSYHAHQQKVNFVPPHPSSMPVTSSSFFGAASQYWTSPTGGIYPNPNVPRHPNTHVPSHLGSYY
The method, boiled down:
(§1)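 Pools of DNA-barcoded human transcription factors, expressed in yeast as GST fusions on glutathione beads and combined with a tag-only sample, were incubated with 200 nmole of a 16-mer random double-stranded DNA library. Incubation took 30 min at room temperature in Tris/NaCl/DTT/glycerol buffer and was followed by washing, 0.1% formaldehyde crosslinking, proximity ligation (BsaI/T4 ligase, 1 h, 37 °C), PCR amplification and sequencing on an Illumina NextSeq500. Binding signal is the ratio of a hexamer's read frequency for a factor to its frequency for the tag-only sample.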

Another assay has as its target T2, ELK1 (Homo sapiens, UniProt P19419 1-428).
T2 sequence: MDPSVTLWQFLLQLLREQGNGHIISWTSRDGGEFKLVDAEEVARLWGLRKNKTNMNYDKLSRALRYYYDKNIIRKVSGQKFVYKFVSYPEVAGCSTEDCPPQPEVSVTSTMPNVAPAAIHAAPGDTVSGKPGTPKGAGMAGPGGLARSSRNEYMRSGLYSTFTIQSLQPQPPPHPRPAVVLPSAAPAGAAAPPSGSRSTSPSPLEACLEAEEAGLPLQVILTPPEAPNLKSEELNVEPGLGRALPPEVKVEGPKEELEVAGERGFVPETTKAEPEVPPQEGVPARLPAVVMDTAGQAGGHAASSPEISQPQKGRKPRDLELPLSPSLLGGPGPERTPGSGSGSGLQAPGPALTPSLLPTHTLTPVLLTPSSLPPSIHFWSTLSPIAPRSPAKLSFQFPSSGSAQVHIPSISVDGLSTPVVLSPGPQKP
The method, boiled down: as §1

The target of another assay is T3, GABPA (Homo sapiens, UniProt Q06546 1-454).
T3 sequence: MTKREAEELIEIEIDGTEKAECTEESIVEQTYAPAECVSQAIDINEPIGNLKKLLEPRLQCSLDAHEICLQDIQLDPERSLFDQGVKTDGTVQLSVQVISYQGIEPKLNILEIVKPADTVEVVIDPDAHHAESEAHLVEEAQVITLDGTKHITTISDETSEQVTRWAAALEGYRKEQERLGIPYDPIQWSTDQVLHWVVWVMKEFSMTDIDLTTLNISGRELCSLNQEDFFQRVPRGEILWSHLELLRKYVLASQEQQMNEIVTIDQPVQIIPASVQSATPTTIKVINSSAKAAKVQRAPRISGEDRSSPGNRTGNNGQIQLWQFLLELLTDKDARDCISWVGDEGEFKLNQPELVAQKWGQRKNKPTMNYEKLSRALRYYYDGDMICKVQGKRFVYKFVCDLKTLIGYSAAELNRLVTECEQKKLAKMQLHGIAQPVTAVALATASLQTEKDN
The method, boiled down:
as §1

The next assay has as its target T4, ERG (Homo sapiens, UniProt P11308 1-479).
T4 sequence: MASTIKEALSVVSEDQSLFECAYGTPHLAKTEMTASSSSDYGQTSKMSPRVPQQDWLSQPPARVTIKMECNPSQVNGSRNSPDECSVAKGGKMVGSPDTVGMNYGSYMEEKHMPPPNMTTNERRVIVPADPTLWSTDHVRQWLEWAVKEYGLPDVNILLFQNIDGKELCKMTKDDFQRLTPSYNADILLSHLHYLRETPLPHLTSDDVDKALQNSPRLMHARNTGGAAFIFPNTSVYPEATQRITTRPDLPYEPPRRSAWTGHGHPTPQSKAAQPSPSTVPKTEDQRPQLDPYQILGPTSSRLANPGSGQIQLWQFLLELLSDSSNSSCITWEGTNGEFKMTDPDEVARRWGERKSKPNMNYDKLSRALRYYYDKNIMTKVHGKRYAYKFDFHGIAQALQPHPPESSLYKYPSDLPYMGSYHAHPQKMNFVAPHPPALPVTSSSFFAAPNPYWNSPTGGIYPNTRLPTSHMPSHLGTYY
A digest of the protocol: as §1

In a further assay the target is ELF1 (Homo sapiens, UniProt P32519 1-619). A digest of the protocol:
as §1

In another assay the target is T5, EHF (Homo sapiens, UniProt Q9NZC4 1-300).
T5 sequence: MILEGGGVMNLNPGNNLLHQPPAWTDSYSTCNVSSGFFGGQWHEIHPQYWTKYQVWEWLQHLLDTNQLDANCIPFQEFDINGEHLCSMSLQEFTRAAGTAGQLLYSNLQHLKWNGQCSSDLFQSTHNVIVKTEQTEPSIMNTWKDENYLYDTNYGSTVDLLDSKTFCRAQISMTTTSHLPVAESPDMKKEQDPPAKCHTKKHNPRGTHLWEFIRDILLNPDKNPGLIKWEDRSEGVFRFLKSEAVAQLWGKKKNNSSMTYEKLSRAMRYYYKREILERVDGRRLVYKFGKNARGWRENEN
A digest of the protocol: as §1

In another assay the target is SPI1 (Homo sapiens, UniProt P17947 1-270). The method, boiled down: as §1
For a further assay, the target named is SPIB (Homo sapiens, UniProt Q01892 1-262). The method, boiled down: as §1
In another assay the target is T6, FEV (Homo sapiens, UniProt Q99581 1-238).
T6 sequence: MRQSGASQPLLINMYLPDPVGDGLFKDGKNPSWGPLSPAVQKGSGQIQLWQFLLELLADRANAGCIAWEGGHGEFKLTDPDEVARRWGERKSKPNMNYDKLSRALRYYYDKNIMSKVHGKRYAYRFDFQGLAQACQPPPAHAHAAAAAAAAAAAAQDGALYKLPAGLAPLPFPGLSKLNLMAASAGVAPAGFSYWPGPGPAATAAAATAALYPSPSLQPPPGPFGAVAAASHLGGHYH
A digest of the protocol: as §1

For a further assay, the target named is ETV5 (Homo sapiens, UniProt P41161 1-510). A digest of the protocol: as §1
A further assay deals with T7, SPIC (Homo sapiens, UniProt Q8N5J4 1-248).
T7 sequence: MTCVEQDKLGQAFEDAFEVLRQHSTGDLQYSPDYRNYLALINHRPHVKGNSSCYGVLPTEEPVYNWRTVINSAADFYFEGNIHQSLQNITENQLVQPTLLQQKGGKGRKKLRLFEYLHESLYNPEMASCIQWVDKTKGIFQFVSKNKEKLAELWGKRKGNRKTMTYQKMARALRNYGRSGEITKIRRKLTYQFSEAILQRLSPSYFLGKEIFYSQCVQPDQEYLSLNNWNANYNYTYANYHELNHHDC
The method, boiled down: as §1

A further assay deals with ELF4 (Homo sapiens, UniProt Q99607 1-663). A digest of the protocol:
as §1

The target in a further assay is ETV1 (Homo sapiens, UniProt P50549 1-477). A digest of the protocol:
as §1

For a further assay, the target named is T8, ERF (Homo sapiens, UniProt P50548 1-548).
T8 sequence: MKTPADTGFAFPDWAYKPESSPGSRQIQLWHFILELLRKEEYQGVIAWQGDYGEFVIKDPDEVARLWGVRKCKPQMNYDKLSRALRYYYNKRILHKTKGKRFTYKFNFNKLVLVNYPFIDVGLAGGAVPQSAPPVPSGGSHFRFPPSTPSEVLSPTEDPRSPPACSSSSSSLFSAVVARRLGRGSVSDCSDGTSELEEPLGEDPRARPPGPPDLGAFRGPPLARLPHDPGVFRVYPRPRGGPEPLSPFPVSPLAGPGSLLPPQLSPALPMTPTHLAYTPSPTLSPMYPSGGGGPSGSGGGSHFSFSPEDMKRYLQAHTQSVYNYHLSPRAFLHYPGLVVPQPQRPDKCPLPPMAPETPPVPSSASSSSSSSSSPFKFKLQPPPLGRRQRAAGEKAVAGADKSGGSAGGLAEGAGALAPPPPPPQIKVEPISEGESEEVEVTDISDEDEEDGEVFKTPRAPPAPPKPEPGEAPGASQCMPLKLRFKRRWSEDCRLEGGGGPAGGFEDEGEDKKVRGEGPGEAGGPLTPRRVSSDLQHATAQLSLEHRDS
A digest of the protocol: as §1

The next assay has as its target T9, ETV3L (Homo sapiens, UniProt Q6ZN32 1-361).
T9 sequence: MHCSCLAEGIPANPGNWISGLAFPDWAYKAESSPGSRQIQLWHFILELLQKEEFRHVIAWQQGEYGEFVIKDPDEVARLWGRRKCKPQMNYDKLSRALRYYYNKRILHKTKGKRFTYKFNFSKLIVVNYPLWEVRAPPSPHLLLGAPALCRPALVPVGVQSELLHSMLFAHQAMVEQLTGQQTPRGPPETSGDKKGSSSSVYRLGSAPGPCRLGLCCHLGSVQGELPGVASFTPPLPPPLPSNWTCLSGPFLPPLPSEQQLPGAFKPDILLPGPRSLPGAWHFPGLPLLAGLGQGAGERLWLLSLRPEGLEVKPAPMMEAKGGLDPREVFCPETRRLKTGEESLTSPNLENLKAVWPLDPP
The method, boiled down:
as §1

Another assay addresses T10, ETS2 (Homo sapiens, UniProt P15036 1-469).
T10 sequence: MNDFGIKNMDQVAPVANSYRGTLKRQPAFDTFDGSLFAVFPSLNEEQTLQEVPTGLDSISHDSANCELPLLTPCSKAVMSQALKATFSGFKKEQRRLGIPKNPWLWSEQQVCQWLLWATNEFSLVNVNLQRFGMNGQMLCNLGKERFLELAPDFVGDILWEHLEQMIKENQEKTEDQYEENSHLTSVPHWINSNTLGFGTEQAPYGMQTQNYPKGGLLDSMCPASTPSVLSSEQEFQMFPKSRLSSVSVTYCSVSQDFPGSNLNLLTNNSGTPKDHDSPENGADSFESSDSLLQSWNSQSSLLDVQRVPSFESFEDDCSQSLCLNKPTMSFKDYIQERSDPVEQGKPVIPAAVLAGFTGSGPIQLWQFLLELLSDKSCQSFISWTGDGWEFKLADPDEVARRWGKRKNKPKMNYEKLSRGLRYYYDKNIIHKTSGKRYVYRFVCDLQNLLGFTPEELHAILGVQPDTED
The method, boiled down:
as §1

The target of another assay is T11, SPDEF (Homo sapiens, UniProt O95238 1-335).
T11 sequence: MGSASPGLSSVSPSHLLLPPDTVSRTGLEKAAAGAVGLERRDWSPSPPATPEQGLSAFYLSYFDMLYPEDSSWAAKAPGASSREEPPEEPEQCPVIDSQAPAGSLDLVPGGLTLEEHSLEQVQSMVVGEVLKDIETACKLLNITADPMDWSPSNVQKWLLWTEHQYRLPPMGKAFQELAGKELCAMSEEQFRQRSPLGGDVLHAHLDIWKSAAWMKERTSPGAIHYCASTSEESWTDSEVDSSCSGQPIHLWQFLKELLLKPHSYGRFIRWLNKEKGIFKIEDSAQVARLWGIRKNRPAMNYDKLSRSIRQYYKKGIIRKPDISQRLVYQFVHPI
The method, boiled down:
as §1

Another assay has as its target T12, ELF5 (Homo sapiens, UniProt Q9UKW6-2 1-255).
T12 sequence: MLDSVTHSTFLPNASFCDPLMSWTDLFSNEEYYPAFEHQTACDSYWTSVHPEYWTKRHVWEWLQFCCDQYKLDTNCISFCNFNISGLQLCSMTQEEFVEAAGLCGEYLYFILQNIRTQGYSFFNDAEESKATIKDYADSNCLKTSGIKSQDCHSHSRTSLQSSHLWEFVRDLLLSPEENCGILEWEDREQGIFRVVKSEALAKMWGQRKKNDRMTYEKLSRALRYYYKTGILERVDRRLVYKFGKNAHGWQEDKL
The method, boiled down:
as §1

The target of a further assay is T13, ETV3 (Homo sapiens, UniProt P41162-2 1-143).
T13 sequence: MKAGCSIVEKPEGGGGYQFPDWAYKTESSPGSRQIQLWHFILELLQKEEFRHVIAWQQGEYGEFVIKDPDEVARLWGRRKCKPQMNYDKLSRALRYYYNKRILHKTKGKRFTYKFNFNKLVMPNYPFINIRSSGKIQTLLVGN
The method, boiled down: as §1

In another assay the target is ETV6 (Homo sapiens, UniProt P41212 1-452). A digest of the protocol: as §1
Chain of ETV6 (P41212 whole entry): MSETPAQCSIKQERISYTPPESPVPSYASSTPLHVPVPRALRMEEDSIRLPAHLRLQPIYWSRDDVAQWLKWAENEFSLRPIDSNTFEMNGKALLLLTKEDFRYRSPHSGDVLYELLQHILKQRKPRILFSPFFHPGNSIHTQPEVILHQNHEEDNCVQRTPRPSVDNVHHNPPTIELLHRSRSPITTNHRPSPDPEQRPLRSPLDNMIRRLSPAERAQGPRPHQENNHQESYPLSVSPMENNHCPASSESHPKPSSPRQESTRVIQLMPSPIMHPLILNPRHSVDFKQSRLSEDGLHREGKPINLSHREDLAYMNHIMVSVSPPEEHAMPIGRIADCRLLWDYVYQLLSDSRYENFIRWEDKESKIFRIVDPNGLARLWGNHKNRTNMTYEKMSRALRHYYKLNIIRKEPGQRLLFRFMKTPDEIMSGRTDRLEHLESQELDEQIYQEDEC

Chain of ELF4 (Q99607 whole entry): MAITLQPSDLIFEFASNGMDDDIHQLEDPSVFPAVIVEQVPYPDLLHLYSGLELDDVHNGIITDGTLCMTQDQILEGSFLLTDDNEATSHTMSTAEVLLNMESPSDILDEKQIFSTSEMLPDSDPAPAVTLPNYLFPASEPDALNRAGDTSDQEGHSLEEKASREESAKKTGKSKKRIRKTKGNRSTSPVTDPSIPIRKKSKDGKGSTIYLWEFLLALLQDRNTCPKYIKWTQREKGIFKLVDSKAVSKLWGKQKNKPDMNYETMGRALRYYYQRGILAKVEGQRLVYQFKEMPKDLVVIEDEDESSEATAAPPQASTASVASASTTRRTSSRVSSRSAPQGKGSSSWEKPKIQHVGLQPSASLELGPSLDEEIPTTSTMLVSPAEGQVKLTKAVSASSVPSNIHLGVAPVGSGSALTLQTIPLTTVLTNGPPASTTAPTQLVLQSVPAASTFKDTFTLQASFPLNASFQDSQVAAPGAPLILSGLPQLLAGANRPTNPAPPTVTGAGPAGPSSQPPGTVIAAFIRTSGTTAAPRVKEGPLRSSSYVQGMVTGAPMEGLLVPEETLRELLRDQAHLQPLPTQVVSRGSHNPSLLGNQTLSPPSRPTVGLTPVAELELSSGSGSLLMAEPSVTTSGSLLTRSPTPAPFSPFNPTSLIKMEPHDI
Chain of ETV1 (P50549 whole entry): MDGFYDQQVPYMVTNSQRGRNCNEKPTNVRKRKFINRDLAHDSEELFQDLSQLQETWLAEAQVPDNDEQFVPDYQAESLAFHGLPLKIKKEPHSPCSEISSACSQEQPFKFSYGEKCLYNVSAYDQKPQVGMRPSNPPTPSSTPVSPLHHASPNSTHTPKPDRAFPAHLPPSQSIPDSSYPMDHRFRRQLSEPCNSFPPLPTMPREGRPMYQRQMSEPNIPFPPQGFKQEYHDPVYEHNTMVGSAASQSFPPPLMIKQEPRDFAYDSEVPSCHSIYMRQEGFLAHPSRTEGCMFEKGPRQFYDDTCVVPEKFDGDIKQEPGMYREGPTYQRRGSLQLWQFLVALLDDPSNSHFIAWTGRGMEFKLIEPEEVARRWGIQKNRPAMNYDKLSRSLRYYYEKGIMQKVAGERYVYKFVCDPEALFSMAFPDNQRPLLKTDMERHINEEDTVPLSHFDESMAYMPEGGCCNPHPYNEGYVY
Chain of ETV5 (P41161 whole entry): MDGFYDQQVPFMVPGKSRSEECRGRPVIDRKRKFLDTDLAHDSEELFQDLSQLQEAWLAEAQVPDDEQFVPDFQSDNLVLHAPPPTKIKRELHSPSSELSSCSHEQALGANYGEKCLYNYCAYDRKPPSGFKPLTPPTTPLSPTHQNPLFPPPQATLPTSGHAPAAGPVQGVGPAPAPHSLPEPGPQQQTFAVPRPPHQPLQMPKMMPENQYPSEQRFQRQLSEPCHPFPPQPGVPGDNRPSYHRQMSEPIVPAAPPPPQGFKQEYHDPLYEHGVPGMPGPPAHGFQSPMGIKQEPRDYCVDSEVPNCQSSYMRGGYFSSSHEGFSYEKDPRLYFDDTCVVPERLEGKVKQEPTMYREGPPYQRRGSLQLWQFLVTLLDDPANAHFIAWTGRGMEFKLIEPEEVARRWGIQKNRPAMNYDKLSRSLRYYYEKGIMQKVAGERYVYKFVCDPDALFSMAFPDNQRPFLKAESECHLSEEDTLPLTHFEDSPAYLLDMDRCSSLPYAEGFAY
Chain of ELF1 (P32519 whole entry): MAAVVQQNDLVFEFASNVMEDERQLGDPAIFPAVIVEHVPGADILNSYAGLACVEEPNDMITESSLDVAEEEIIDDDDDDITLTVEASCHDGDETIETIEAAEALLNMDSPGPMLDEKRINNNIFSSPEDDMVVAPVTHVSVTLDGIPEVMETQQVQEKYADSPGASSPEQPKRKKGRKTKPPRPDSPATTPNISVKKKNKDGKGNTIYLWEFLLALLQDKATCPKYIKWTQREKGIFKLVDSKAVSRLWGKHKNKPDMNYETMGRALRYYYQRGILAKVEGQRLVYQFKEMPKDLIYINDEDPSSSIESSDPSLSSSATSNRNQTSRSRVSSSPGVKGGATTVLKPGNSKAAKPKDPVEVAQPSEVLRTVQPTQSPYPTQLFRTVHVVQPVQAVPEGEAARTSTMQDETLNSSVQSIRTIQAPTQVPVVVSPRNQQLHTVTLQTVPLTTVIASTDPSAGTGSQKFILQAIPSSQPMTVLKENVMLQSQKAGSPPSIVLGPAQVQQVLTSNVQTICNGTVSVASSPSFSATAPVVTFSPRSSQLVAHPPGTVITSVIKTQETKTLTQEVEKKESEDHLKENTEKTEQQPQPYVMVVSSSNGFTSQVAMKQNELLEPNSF
Chain of SPIB (Q01892 whole entry): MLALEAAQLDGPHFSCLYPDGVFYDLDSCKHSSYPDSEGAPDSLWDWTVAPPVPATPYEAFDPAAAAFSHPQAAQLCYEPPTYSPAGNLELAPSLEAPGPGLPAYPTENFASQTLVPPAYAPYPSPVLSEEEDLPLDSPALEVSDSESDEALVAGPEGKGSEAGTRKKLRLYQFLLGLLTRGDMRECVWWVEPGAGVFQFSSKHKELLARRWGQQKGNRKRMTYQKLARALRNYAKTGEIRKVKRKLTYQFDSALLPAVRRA

As to ACCACC, the binding signal in the assay with FLI1 is 1.1 fold enrichment (6-mer frequency, TF over GST control); with ELK1 it was 1.08 fold enrichment (6-mer frequency, TF over GST control); in the assay with GABPA, 1.14 fold enrichment (6-mer frequency, TF over GST control); in the assay with ERG, 1.11 fold enrichment (6-mer frequency, TF over GST control); with ELF1, 1.18 fold enrichment (6-mer frequency, TF over GST control); with EHF, 1.15 fold enrichment (6-mer frequency, TF over GST control). Also, the binding signal in the assay with SPI1 is 1.1 fold enrichment (6-mer frequency, TF over GST control); with SPIB, 1.18 fold enrichment (6-mer frequency, TF over GST control); with FEV, 1.18 fold enrichment (6-mer frequency, TF over GST control); with ETV5 it was 1.1 fold enrichment (6-mer frequency, TF over GST control); with SPIC, 1.08 fold enrichment (6-mer frequency, TF over GST control); with ELF4, 1.14 fold enrichment (6-mer frequency, TF over GST control). Further, the binding signal in the assay with ETV1 was 1.02 fold enrichment (6-mer frequency, TF over GST control); in the assay with ERF it was 1.17 fold enrichment (6-mer frequency, TF over GST control); with ETV3L it was 1.08 fold enrichment (6-mer frequency, TF over GST control); with ETS2 it was 1.15 fold enrichment (6-mer frequency, TF over GST control); in the assay with SPDEF, 1.17 fold enrichment (6-mer frequency, TF over GST control); in the assay with ELF5, 1.07 fold enrichment (6-mer frequency, TF over GST control). Besides, the binding signal with ETV3 was 1.08 fold enrichment (6-mer frequency, TF over GST control); with ETV6, 1.09 fold enrichment (6-mer frequency, TF over GST control).

The record behind these values is PMC7862700, “An all-to-all approach to the identification of sequence-specific readers for epigenetic DNA modifications on cytosine”.
